Here are results for ten compounds from PubChem BioAssay (NCI).

A short description of experiment [1]: NCI Yeast Anticancer Drug Screen. Data for the rad50 strain (AID 155).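 Further: 0% = growth of vehicle-only cultures of the same strain.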 Particulars: S. cerevisiae rad50 strain growth inhibition, active compounds read high. In outline:
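A DNA repair-deficient yeast mutant serves as the test organism; compound-induced growth inhibition is calculated against vehicle-treated cells.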

A short description of experiment [2]: NCI Yeast Anticancer Drug Screen. Data for the mec2-1 strain (AID 157). Particulars: S. cerevisiae mec2-1 strain, active compounds read high. The procedure, abridged:
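Cells of the genetically defined mec2-1 yeast strain are incubated with test compound. Inhibition of growth is calculated against vehicle-treated controls.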

The nature of experiment [3]: NCI Yeast Anticancer Drug Screen. Data for the sgs1 mgt1 strain (AID 161).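 Further: 0% = growth of cultures given vehicle only.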 As to conditions: S. cerevisiae sgs1 mgt1 strain, active compounds read high. In outline: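 Mutant yeast exposed to compound; growth scored against vehicle-only wells.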
Experiment [4] is described as follows: NCI Yeast Anticancer Drug Screen. Data for the cln2 rad14 strain (AID 165).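 Further: 0% = growth equal to vehicle treated cultures.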 Particulars: S. cerevisiae cln2 rad14 strain, active compounds read high. In outline:
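The screen exposed genetically defined yeast (cln2 rad14) to test compounds and scored growth inhibition relative to vehicle-treated controls.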

A short description of experiment [5]: NCI Yeast Anticancer Drug Screen. Data for the bub3 strain (AID 167). Particulars: S. cerevisiae bub3 mutant strain, active compounds read high. In outline: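 Inhibition values come from growth of compound-treated mutant yeast normalised to vehicle-treated controls.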
Experiment [6] in a line: NCI Yeast Anticancer Drug Screen. Data for the mlh1 rad18 strain (AID 175). Particulars: S. cerevisiae mlh1 rad18 strain growth inhibition, active compounds read high. The procedure, abridged:
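Compound-treated yeast growth, normalised to vehicle controls. Strain bears defined DNA repair mutations.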

The mark [7] stands for this setting: at 5.0 µM (retest, dose inferred, filed as 0.5).
Setting [8] is: at 50.0 µM (retest, dose inferred, filed as 5.0).

The structures appear in SMILES notation. The panel holds about 79,000 compounds, 15% with a hit somewhere; the sample as a whole holds those more often. Values without a mark were called inactive. The source made the active and inactive calls. No stated cut-off is given here; in the data, active means growth inhibition above about 70%; inactive means the rest.

Turning to `O=C(Nc1ccc(/C=C/c2ccc(NC(=O)c3cc(S(=O)(=O)O)c4cccnc4c3O)cc2S(=O)(=O)O)c(S(=O)(=O)O)c1)c1cc(S(=O)(=O)O)c2cccnc2c1O`, the growth inhibition was 19% in experiment [1] (setting [7]); 97% (active) in experiment [1] (setting [8]); 94.4% (active) in experiment [1] (at 50.0 µM); 26% in experiment [2] (setting [7]); 97% (active) in experiment [2] (setting [8]); 88.7% (active) in experiment [2] (at 50.0 µM). The growth inhibition in experiment [3] (setting [7]) was 34%; in experiment [3] (setting [8]), 97% (active); in experiment [3] (at 50.0 µM), 93.8% (active); in experiment [4] (setting [7]), 9%; in experiment [4] (setting [8]), 95% (active); in experiment [4] (at 50.0 µM) it was 90.2% (active). The growth inhibition was 13% in experiment [5] (setting [7]); 98% (active) in experiment [5] (setting [8]); 95.9% (active) in experiment [5] (at 50.0 µM); 41% in experiment [6] (setting [7]); 97% (active) in experiment [6] (setting [8]); 91.3% (active) in experiment [6] (at 50.0 µM).
Take `Cc1cc(C)c(CCCC(=O)c2c(C)cc(C)cc2C)c(C)c1`: the growth inhibition in experiment [1] (setting [7]) is -7%; in experiment [1] (setting [8]), 28%; in experiment [1] (at 50.0 µM) it was 9.85%; in experiment [2] (setting [7]) it was -4%; in experiment [2] (setting [8]) it was 1%; in experiment [2] (at 50.0 µM), -1.6%. Also, the growth inhibition in experiment [3] (setting [7]) was -7%; in experiment [3] (setting [8]), 23%; in experiment [3] (at 50.0 µM) it was 9.85%; in experiment [4] (setting [7]) it was 1%; in experiment [4] (setting [8]) it was -10%; in experiment [4] (at 50.0 µM), 29.1%. Further, the growth inhibition is 1% in experiment [5] (setting [7]); 6% in experiment [5] (setting [8]); 15.6% in experiment [5] (at 50.0 µM); -3% in experiment [6] (setting [7]); -12% in experiment [6] (setting [8]); 9.75% in experiment [6] (at 50.0 µM).
`CCOC(=O)/C(=C/O)c1c[nH]c2ccccc12`: the growth inhibition was 0% in experiment [1] (setting [7]); 94% (active) in experiment [1] (setting [8]); 97.8% (active) in experiment [1] (at 50.0 µM); -4% in experiment [2] (setting [7]); 95% (active) in experiment [2] (setting [8]); 98.3% (active) in experiment [2] (at 50.0 µM). Moreover, the growth inhibition is -4% in experiment [3] (setting [7]); 95% (active) in experiment [3] (setting [8]); 96.8% (active) in experiment [3] (at 50.0 µM); 1% in experiment [4] (setting [7]); 96% (active) in experiment [4] (setting [8]); 96% (active) in experiment [4] (at 50.0 µM). Also, the growth inhibition is 0% in experiment [5] (setting [7]); 96% (active) in experiment [5] (setting [8]); 97.3% (active) in experiment [5] (at 50.0 µM); 3% in experiment [6] (setting [7]); 96% (active) in experiment [6] (setting [8]); 97.7% (active) in experiment [6] (at 50.0 µM).
Turning to `Cc1cc(C)nc(CCSS(=O)(=O)O)c1`, the growth inhibition in experiment [1] (setting [7]) was -4%; in experiment [1] (setting [8]), 5%; in experiment [1] (at 50.0 µM) it was 12.7%; in experiment [2] (setting [7]), -17%; in experiment [2] (setting [8]), 2%; in experiment [2] (at 50.0 µM), -0.95%. The growth inhibition in experiment [3] (setting [7]) was 2%; in experiment [3] (setting [8]), 6%; in experiment [3] (at 50.0 µM), 3.35%; in experiment [4] (setting [7]), -1%; in experiment [4] (setting [8]), -8%; in experiment [4] (at 50.0 µM) it was 0.65%. In addition, the growth inhibition in experiment [5] (setting [7]) is -1%; in experiment [5] (setting [8]), -6%; in experiment [5] (at 50.0 µM), 40.9%; in experiment [6] (setting [7]), 12%; in experiment [6] (setting [8]), 6%; in experiment [6] (at 50.0 µM), 5.85%.
As for `COC(OC)(c1ccccc1)C(Br)Br`, the growth inhibition in experiment [1] (setting [7]) is -21%; in experiment [1] (setting [8]), 50%; in experiment [1] (at 50.0 µM), 85.8% (active); in experiment [2] (setting [7]) it was -18%; in experiment [2] (setting [8]), 86% (active); in experiment [2] (at 50.0 µM), 93.2% (active). Moreover, the growth inhibition in experiment [3] (setting [7]) was -24%; in experiment [3] (setting [8]) it was 45%; in experiment [3] (at 50.0 µM), 89.3% (active); in experiment [4] (setting [7]), -7%; in experiment [4] (setting [8]), 41%; in experiment [4] (at 50.0 µM), 90.4% (active). For the same compound, the growth inhibition in experiment [5] (setting [7]) was -25%; in experiment [5] (setting [8]), 89% (active); in experiment [5] (at 50.0 µM), 90% (active); in experiment [6] (setting [7]), -12%; in experiment [6] (setting [8]) it was 59%; in experiment [6] (at 50.0 µM) it was 84.8% (active).
Consider `Oc1ccc(C2SC(c3ccc(O)cc3)SC(c3ccc(O)cc3)S2)cc1` (stereo not given), for which the growth inhibition is 14% in experiment [1] (setting [7]); 98% (active) in experiment [1] (setting [8]); 97.6% (active) in experiment [1] (at 50.0 µM); -1% in experiment [2] (setting [7]); 96% (active) in experiment [2] (setting [8]); 99.3% (active) in experiment [2] (at 50.0 µM). Moreover, the growth inhibition in experiment [3] (setting [7]) is -23%; in experiment [3] (setting [8]), 99% (active); in experiment [3] (at 50.0 µM) it was 99% (active); in experiment [4] (setting [7]), 23%; in experiment [4] (setting [8]), 98% (active); in experiment [4] (at 50.0 µM), 98.4% (active). For the same compound, the growth inhibition was 30% in experiment [5] (setting [7]); 99% (active) in experiment [5] (setting [8]); 98.1% (active) in experiment [5] (at 50.0 µM); 35% in experiment [6] (setting [7]); 99% (active) in experiment [6] (setting [8]); 98.8% (active) in experiment [6] (at 50.0 µM).
Turning to `Oc1ccc(C2CCCCC2)c(O)c1`, the growth inhibition in experiment [1] (setting [7]) is -2%; in experiment [1] (setting [8]), 42%; in experiment [1] (at 50.0 µM) it was 75.5% (active); in experiment [2] (setting [7]) it was 2%; in experiment [2] (setting [8]), 53%; in experiment [2] (at 50.0 µM), 61.4%. The growth inhibition is 7% in experiment [3] (setting [7]); 37% in experiment [3] (setting [8]); 66% in experiment [3] (at 50.0 µM); 30% in experiment [4] (setting [7]); 45% in experiment [4] (setting [8]); 65.8% in experiment [4] (at 50.0 µM). Moreover, the growth inhibition was 7% in experiment [5] (setting [7]); 66% in experiment [5] (setting [8]); 67.3% in experiment [5] (at 50.0 µM); 2% in experiment [6] (setting [7]); 72% (active) in experiment [6] (setting [8]); 65.8% in experiment [6] (at 50.0 µM).
Take `C/C(=N\NC(=O)N/N=C(\C)c1ccccn1)c1ccccn1`: the growth inhibition in experiment [1] (setting [7]) is 0%; in experiment [1] (setting [8]) it was 16%; in experiment [1] (at 50.0 µM) it was -6.55%; in experiment [2] (setting [7]), -18%; in experiment [2] (setting [8]), -16%; in experiment [2] (at 50.0 µM), 16.8%. The growth inhibition is 7% in experiment [3] (setting [7]); 24% in experiment [3] (setting [8]); 35.9% in experiment [3] (at 50.0 µM); -21% in experiment [4] (setting [7]); 1% in experiment [4] (setting [8]); 2.95% in experiment [4] (at 50.0 µM). In addition, the growth inhibition in experiment [5] (setting [7]) was 2%; in experiment [5] (setting [8]), -13%; in experiment [5] (at 50.0 µM), 35.5%; in experiment [6] (setting [7]), 14%; in experiment [6] (setting [8]) it was -6%; in experiment [6] (at 50.0 µM) it was -5.95%.
Regarding `CC(=O)Oc1c2c(c(OC(C)=O)c3c1n(C(C)=O)c1ccccc1n3C(C)=O)n(C(C)=O)c1ccccc1n2C(C)=O`, the growth inhibition in experiment [1] (setting [7]) is 50%; in experiment [1] (setting [8]), 50%; in experiment [1] (at 50.0 µM), 78.2% (active); in experiment [2] (setting [7]) it was 42%; in experiment [2] (setting [8]), 42%; in experiment [2] (at 50.0 µM), 74.8% (active). Also, the growth inhibition was 34% in experiment [3] (setting [7]); 34% in experiment [3] (setting [8]); 79.7% (active) in experiment [3] (at 50.0 µM); 26% in experiment [4] (setting [7]); 26% in experiment [4] (setting [8]); 62.5% in experiment [4] (at 50.0 µM). Further, the growth inhibition is 44% in experiment [5] (setting [7]); 44% in experiment [5] (setting [8]); 69.8% in experiment [5] (at 50.0 µM); 51% in experiment [6] (setting [7]); 51% in experiment [6] (setting [8]); 69.7% in experiment [6] (at 50.0 µM).
As to `CC(C)c1c(P(=O)(c2ccccc2)c2ccccc2)n(C)c2ccccc12`, the growth inhibition in experiment [1] (setting [7]) was 36%; in experiment [1] (setting [8]), 99% (active); in experiment [1] (at 50.0 µM), 83.4% (active); in experiment [2] (setting [7]), -34%; in experiment [2] (setting [8]) it was 98% (active); in experiment [2] (at 50.0 µM), 89.5% (active). Further, the growth inhibition in experiment [3] (setting [7]) is -30%; in experiment [3] (setting [8]) it was 89% (active); in experiment [3] (at 50.0 µM), 77.8% (active); in experiment [4] (setting [7]) it was -4%; in experiment [4] (setting [8]), 98% (active); in experiment [4] (at 50.0 µM) it was 85.5% (active). In addition, the growth inhibition in experiment [5] (setting [7]) was -25%; in experiment [5] (setting [8]), 99% (active); in experiment [5] (at 50.0 µM) it was 84.7% (active); in experiment [6] (setting [7]), -27%; in experiment [6] (setting [8]) it was 96% (active); in experiment [6] (at 50.0 µM), 79.6% (active).
